Test results as given in the supplement of paper PMC8728848.
The entries come from a sample that favours the strongest signals as a whole.

Key:
Test in all cases: glycan array binding signal (z-score within array); higher = stronger binding
Details in all cases: glycan notation: IUPAC condensed, linker removed
[1] = biological target: Fuc(a1-2)Gal(b1-3)[Fuc(a1-4)]GlcNAc(b1-3)[Gal(b1-4)GlcNAc(b1-6)]Gal(b1-4)Glc
Method in brief: (§1)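 The binding signal is a Z-score computed within each array. Data were drawn from 3228 arrays in the Consortium for Functional Glycomics database, restricted to those with a known protein sequence. Scores were averaged over arrays of the same protein sequence at different concentrations or buffers, and over linkers, and negative values can be taken as non-binding.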

[2] = biological target: Fuc(a1-2)Gal(b1-4)Glc6S
Method in brief: as §1

[3] = biological target: Fuc(a1-2)Gal(b1-4)GlcNAc(b1-3)Gal(b1-4)GlcNAc(b1-2)Man(a1-3)[Fuc(a1-2)Gal(b1-4)GlcNAc(b1-3)Gal(b1-4)GlcNAc(b1-2)Man(a1-6)]Man(b1-4)GlcNAc(b1-4)GlcNAc
Method in brief: as §1

[4] = biological target: Fuc(a1-2)Gal(b1-4)[Fuc(a1-3)]GlcNAc(b1-2)Man(a1-3)[Fuc(a1-2)Gal(b1-4)[Fuc(a1-3)]GlcNAc(b1-2)Man(a1-6)]Man(b1-4)GlcNAc(b1-4)[Fuc(a1-6)]GlcNAc
Method in brief: as §1

[5] = biological target: Fuc(a1-2)Gal6S(b1-3)GlcNAc6S
Method in brief: as §1

[6] = biological target: Fuc(a1-2)Gal6S(b1-4)Glc6S
Method in brief: as §1

[7] = biological target: Fuc(a1-2)[Gal(a1-3)]Gal(b1-3)GlcNAc(b1-2)Man(a1-3)[Fuc(a1-2)[Gal(a1-3)]Gal(b1-3)GlcNAc(b1-2)Man(a1-6)]Man(b1-4)GlcNAc(b1-4)[Fuc(a1-6)]GlcNAc
Method in brief: as §1

[8] = biological target: Fuc(a1-2)[Gal(a1-3)]Gal(b1-4)GlcNAc(b1-3)GalNAc
Method in brief: as §1

[9] = biological target: Fuc(a1-2)[GalNAc(a1-3)]Gal(b1-4)[Fuc(a1-3)]GlcNAc
Method in brief: as §1

[10] = biological target: Fuc(a1-3)[Gal(b1-4)]GlcNAc(b1-2)Man(a1-3)[Fuc(a1-3)[Gal(b1-4)]GlcNAc(b1-2)Man(a1-6)]Man(b1-4)GlcNAc(b1-4)GlcNAc
Method in brief: as §1

[11] = biological target: Fuc(a1-3)[Gal(b1-4)]GlcNAc(b1-6)[Neu5Ac(a2-3)Gal(b1-3)]GalNAc
Method in brief: as §1

[12] = biological target: Gal(a1-2)Gal
Method in brief: as §1

[13] = biological target: Gal(a1-3)Gal(b1-3)GlcNAc(b1-2)Man(a1-3)[Gal(a1-3)Gal(b1-3)GlcNAc(b1-2)Man(a1-6)]Man(b1-4)GlcNAc(b1-4)GlcNAc
Method in brief: as §1

[14] = biological target: Gal(b1-3)Gal(b1-4)GlcNAc
Method in brief: as §1

[15] = biological target: Gal(b1-3)[Fuc(a1-4)]GlcNAc
Method in brief: as §1

[16] = biological target: Gal(b1-3)[Neu5Ac(a2-6)]GlcNAc
Method in brief: as §1

[17] = biological target: Gal(b1-3)[Neu5Ac(b2-6)]GlcNAc
Method in brief: as §1

[18] = biological target: Gal(b1-4)GlcNAc(b1-2)Man(a1-3)[Gal(b1-4)GlcNAc(b1-2)Man(a1-6)]Man(b1-4)GlcNAc(b1-4)GlcNAc
Method in brief: as §1

[19] = biological target: Gal(b1-4)GlcNAc(b1-2)Man(a1-3)[Gal(b1-4)GlcNAc(b1-2)Man(a1-6)]Man(b1-4)GlcNAc(b1-4)[Fuc(a1-6)]GlcNAc
Method in brief: as §1

[20] = biological target: Gal(b1-4)GlcNAc(b1-2)Man(a1-3)[Man(a1-6)]Man(b1-4)GlcNAc(b1-4)GlcNAc
Method in brief: as §1

[21] = biological target: Gal3S(b1-4)GlcNAc6S
Method in brief: as §1

[22] = biological target: Gal3S4S(b1-4)GlcNAc
Method in brief: as §1

[23] = biological target: GalNAc3S(b1-4)[Fuc(a1-3)]GlcNAc
Method in brief: as §1

[24] = biological target: Glc(a1-6)Glc(a1-6)Glc
Method in brief: as §1

B1: Nictaba (Nicotiana tabacum), Q94EW1 (protein)
chain: MQGQWIAARDLSITWVDNPQYWTWKTVDPNIEVAELRRVAWLDIYGKIETKNLIRKTSYAVYLVFKLTDNPRELERATASLRFVNEVAEGAGIEGTTVFISKKKKLPGELGRFPHLRSDGWLEIKLGEFFNNLGEDGEVEMRLMEINDKTWKSGIIVKGFDIRPN
[1]
  glycan array binding signal (z-score): -0.29
[2]
  glycan array binding signal (z-score): -0.254
[3]
  glycan array binding signal (z-score): 3.54
[4]
  glycan array binding signal (z-score): 5.19
[5]
  glycan array binding signal (z-score): -0.381
[6]
  glycan array binding signal (z-score): -0.234
[7]
  glycan array binding signal (z-score): -0.187
[8]
  glycan array binding signal (z-score): -0.273
[9]
  glycan array binding signal (z-score): -0.307
[10]
  glycan array binding signal (z-score): 5.57
[11]
  glycan array binding signal (z-score): -0.295
[12]
  glycan array binding signal (z-score): -0.289
[13]
  glycan array binding signal (z-score): -0.148
[14]
  glycan array binding signal (z-score): -0.321
[15]
  glycan array binding signal (z-score): -0.271
[16]
  glycan array binding signal (z-score): -0.332
[17]
  glycan array binding signal (z-score): -0.39
[18]
  glycan array binding signal (z-score): 3.74
[19]
  glycan array binding signal (z-score): 1.64
[20]
  glycan array binding signal (z-score): 3.52
[21]
  glycan array binding signal (z-score): -0.163
[22]
  glycan array binding signal (z-score): -0.289
[23]
  glycan array binding signal (z-score): -0.387
[24]
  glycan array binding signal (z-score): -0.295
